Source: PubChem (The Scripps Research Institute Molecular Screening Center)
Only a selection was taken, and hits are over-represented in it overall.
TTR transcr act: activators of transthyretin transcription; 92,000 tested, 1.3% active; activation, % at 16.7 µM; AID 1117267; SH-SY5Y TTR promoter Gaussia luciferase, luminescence; 100% = recombinant luciferase protein wells;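 active = activation above the mean of all tested compounds plus 3 SD, cut at about 9.5% in these data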;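 note: cells exposed to compounds for one day before reading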
TTR inh HuH7: decreases TTR transcription in HuH7 cells in activator counter-screen; shares compounds with TTR transcr act; HuH7 TTR promoter-Gaussia luciferase reporter, luminescence; inhibition, % at 16.7 µM; 1,100 tested, 4% active; AID 1117279;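 active = average inhibition above the solvent-only control wells' mean plus 3 SD, cut at about 15% in these data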;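 note: inhibitors lower well luminescence so higher value means more inhibition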
TTR act confirm: confirmation of human transthyretin transcription activators. 1,100 tested, under 10 active. shares compounds with TTR transcr act. activation, % at 16.7 µM. SHSY5Y TTR promoter Gaussia luciferase, luminescence; 100% = purified Lucia enzyme wells, no cells. AID 1117280;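 active = mean activation above a set limit taken from the earlier primary screen, cut at about 11% in these data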
Numbers stand for hits; - = inactive.

SMILES	TTR transcr act	others
CCCn1c(=O)c2c(nc3n2CC(C)CN3Cc2ccccc2)n(C)c1=O (centres undefined)	-
CC(=O)c1cccc(NC(=O)CN(c2ccccc2)S(C)(=O)=O)c1	11.6	TTR inh HuH7=-;TTR act confirm=-
COc1ccc2c(c1)[C@@]1(NCCc3c1[nH]c1ccc(OC)cc31)C(=O)N2C	-
O=C(COC(=O)c1ccc(O)cc1)Nc1ccc(N2CCCCC2)cc1	-
COc1ccc(-c2[nH]ncc2CNC(C)c2cn(C)nc2C)c(F)c1 (centres undefined)	-
COc1ccc(-n2c(C)cc(C(=O)COC(=O)c3cc(NC(=O)c4cccs4)c(OC)c(OC)c3)c2C)cc1	9.8	TTR inh HuH7=-;TTR act confirm=-
O=C(CSc1ncccn1)N1CCN(Cc2ccccc2)CC1	15	TTR inh HuH7=-;TTR act confirm=-
O=C(NCc1ccccc1Br)c1ccco1	-
Cc1ccccc1C(=O)N1CCC[C@H]1C(=O)N1CCC[C@H]1C(=O)NCc1ccccn1	14	TTR inh HuH7=-;TTR act confirm=-
COc1ccc(CC(=O)N2CCN=C2SC)cc1OC	-
O=C(Cn1cnc2ccccc2c1=O)c1c[nH]c2ccccc12	-
COc1ccc2[nH]c3c(N4CCc5ccccc5C4)ncnc3c2c1	-
C/C=C/C1=CC(=O)C[C@H](c2ccc(OC)c(OC)c2)C1	-
CN(C)C(CNC(=O)Cc1cccc(C(F)(F)F)c1)c1ccccc1 (centres undefined)	15	TTR inh HuH7=-;TTR act confirm=-
Cc1ccc(-c2nc(N)sc2CC(=O)OCC(=O)NC2CCCC(C)C2C)cc1 (centres undefined)	14.9	TTR inh HuH7=-;TTR act confirm=-
c1cc2c(cc1C1=Nn3c(nnc3C3CCCCC3)SC1)OCO2	9.9	TTR inh HuH7=30;TTR act confirm=-
CCCc1cc(=O)[nH]c(SCC(=O)Nc2c(C)n(C)n(-c3ccccc3)c2=O)n1	-
CCOc1ccc(Oc2nc(NCC(C)C)nc(N(C)C)n2)nn1	-
CC(=O)c1ccc(NC(=O)CSCC(=O)Nc2ccc3ccccc3c2)cc1	11	TTR inh HuH7=-;TTR act confirm=-
C=CCCC(=O)N1C[C@H]2CON(C)[C@H]2C[C@H]1c1cccc(Br)c1	-
Cc1ccc(NC(=O)C2CC3CCC2C3)c(C)c1 (centres undefined)	-
CCc1c(C(=O)NNC(=S)Nc2ccc(S(=O)(=O)Nc3ncccn3)cc2)csc1C	-
O=C(NNC(=S)NC1CC2C=CC1C2)c1ccncc1 (centres undefined)	-
O=C(NC1CCCCN(Cc2ccc(Cl)cc2)C1=O)c1cccc([N+](=O)[O-])c1 (centres undefined)	-
Cn1cccc1/C=N/NC(N)=S	-
SMILES	TTR transcr act	others
O=C(Cn1ccccc1=O)c1cccs1	17.3	TTR inh HuH7=-;TTR act confirm=-
Cn1c(-c2ccccc2)c(/C=N/NC(=O)c2ccc(O)cc2)c2ccccc21	-
CC(C)(N[C@@H](Cc1c[nH]c2ccccc12)C(=O)NCCCc1ccccc1)C(=O)NCc1ccccc1	-
Cc1cc(C(=O)N2CCOCC2)n(-c2ccccc2)n1	-
CC1CCCN(CC(=O)N2c3ccccc3Sc3ccccc32)C1 (centres undefined)	15.1	TTR inh HuH7=-;TTR act confirm=-
Cn1c(-c2cccc([N+](=O)[O-])c2)cnc1NCc1cccc([N+](=O)[O-])c1	-
COc1ccc(NC(=O)Cn2c(=O)n(CC3CCCO3)c(=O)c3cc(OC)c(OC)cc32)c(OC)c1 (centres undefined)	-
CC(=O)c1cccc(N(CC(=O)Nc2ccc(S(=O)(=O)N3CCCC3)cc2)S(C)(=O)=O)c1	-
CCOC(=O)C(NC(=O)c1cccc(Cl)c1)(OCc1ccc(F)cc1)C(F)(F)F (centres undefined)	25	TTR inh HuH7=-;TTR act confirm=-
Oc1ccc(CNc2cccnc2)c2cccnc12	-
Cc1ccc(CN2CCCCC(NC(=O)c3ccccc3)C2=O)cc1 (centres undefined)	-
C/C(=N\NC(=O)c1c[nH]c2ccccc12)c1ccco1	-
Cc1ccnc2nc(C(=O)OCC(=O)NCCc3ccc(Cl)cc3)nn12	-
Cc1ccc(S(=O)(=O)NC[C@@H]2C[C@H](c3ccccc3)ON2S(=O)(=O)c2ccc(C)cc2)cc1	10	TTR inh HuH7=-;TTR act confirm=-
CCCCC(=O)N(C)c1c(CC)nc2c(OCC(=O)c3ccc(F)cc3)cccn12	-
CC(=O)Oc1cc(C(=O)OCC(=O)N2CCc3ccccc3C2)cc(OC(C)=O)c1OC(C)=O	-
COc1ccc(C(=O)Nc2cc(C(=O)O)cc(C(=O)O)c2)cc1Cl	-
COc1ccc(C(=O)NCC(=O)OCC(=O)NCCC2=CCCCC2)cc1	-
Cc1noc(C)c1COc1ccc(C(=O)Nc2ccccn2)cc1	-
CCOC(=O)CSc1nnc(-c2ccc(OC)cc2)n1CC	-
Cc1ccc(NC(=O)COC(=O)C2CC2)c(Br)c1	-
O=C(Nc1ccccc1Cl)c1ccc(S(=O)(=O)N2CCOCC2)cc1	-
O=C(NC1CCCCN(Cc2ccc(Cl)cc2)C1=O)c1ccccn1 (centres undefined)	-
Cc1cccc(C(=O)OCC(=O)NC(=O)NCc2ccccc2)c1	-
COC(=O)[C@]12C[C@H](CC(=O)NCCCN3CCCC3=O)C(=O)N(Cc3ccco3)C1=C[C@H](C1CCCC1)O[C@@H]2C	-
SMILES	TTR transcr act	others
O=C(CN1C(=O)CSc2ccc(S(=O)(=O)N3CCCCC3)cc21)NCc1cccnc1	11	TTR inh HuH7=-;TTR act confirm=-
CCC(C)NC(=O)Cn1c(=O)sc2ccccc21 (centres undefined)	-
COc1ccc(NC(=O)c2cccc([N+](=O)[O-])c2)cc1	-
O=C(CNC(=O)c1ccco1)OCc1ccccc1Cl	10.7	TTR inh HuH7=-;TTR act confirm=-
O=C(NCc1nc2ccccc2[nH]1)C1=C[C@H](C2CCCCC2)C[C@H](OCCCCO)O1	-
Cc1ccc(SCCN2CCC(O)CCC2=O)cc1 (centres undefined)	23.0	TTR inh HuH7=-;TTR act confirm=-
CCc1ccc(Nc2nc(C)cc(C)c2C(N)=O)cc1	-
O=C(N/N=C/C=C/c1ccccc1)c1cccnc1	-
COc1ccc(S[C@]2(C(=O)N3CCOCC3)CC(=O)N(c3ccc(Cl)cc3)[C@@H]2c2ccc(OC)cc2)cc1	-
O[C@@H]1CN(CC2CCCCC2)[C@@H](c2ccccc2)C[C@H]1n1cc(C2CC2)nn1	-
O=C1NC(=O)C([N+](=O)[O-])=C(O)C1=O	-
COC(=O)CCCc1nc2ccccc2s1	-
CC(C)CCNC(=O)[C@@H](Cc1ccccc1)NC(=O)CC[C@H]1O[C@@H](n2ccc(=O)[nH]c2=O)[C@H](O)[C@@H]1O	-
O=C1CN(C(=O)NCC(=O)N[C@H](C(=O)O)c2ccccc2)c2ccccc2N1	-
O=C(CSCC(=O)Nc1cccc2ccccc12)Nc1cccc2ccccc12	-
CCOC(=O)c1cc2cc(OC)ccc2n1C1CCN(CCc2ccccc2)CC1	-
Cc1c(C(=O)Nc2ccc(-c3nnc4n3CCCCC4)cc2)oc2c1ccc1ccccc12	-
CC(C)C(N)c1csc(NC(=O)Nc2ccc(OC(F)(F)F)cc2)n1 (centres undefined)	-
CC1CN(Cc2ccccc2)c2nc3c(c(=O)n(CC(N)=O)c(=O)n3C)n2C1 (centres undefined)	13.1	TTR inh HuH7=19.4;TTR act confirm=-
O=C(CN(c1ccc(Cl)c(C(F)(F)F)c1)S(=O)(=O)c1ccccc1)N/N=C/c1cccc2c1OCCO2	10.2	TTR inh HuH7=-;TTR act confirm=-
CC(=O)N1c2ccccc2NC2=C(C(=O)CCC2)C1c1cccnc1 (centres undefined)	-
C=C(Cl)COc1cc(C)cc2oc(=O)cc(CC)c12	-
CN(C)c1ccc(/C=N/NC(=O)c2ccc(-n3cnnn3)cc2)cc1	-
O=C(CN1C2=NCCCN2c2ccccc21)c1cccs1	-
Cc1ccc(CN2C(=O)N/C(=C\c3ccc(-c4ccc(C(=O)O)cc4C)o3)C2=O)cc1	10.7	TTR inh HuH7=-;TTR act confirm=-
COc1cc(C(=O)OCC(=O)NCc2ccc(F)cc2)cc(NC(=O)c2cccs2)c1OC	-
C#CCOCCOCCOCCNc1nc(N2CCN(C(=O)[C@H](CO)n3cc([C@@H](N)C(C)C)nn3)CC2)nc(N2CCN(C(=O)[C@H](CCCCN)n3cc([C@@H](N)[C@H](C)CC)nn3)CC2)n1	19	TTR inh HuH7=-;TTR act confirm=-
CC(=O)c1ccc(NC(=O)C(C)OC(=O)C2CC(=O)N(c3ccc4c(c3)OCCO4)C2)cc1 (centres undefined)	-
